Experimental data taken from PubChem BioAssay (NCATS).
Values joined by “and” are separate entries in the source; they are usually repeats but may differ in a detail not shown here. Equal values may be shown once. Records with an inconclusive call do not appear. Active and inactive are the calls of the source. The call rests on the fitted dose curve; in most records, active means well fitted curve in the direction sought with a large enough effect; inconclusive means small, poorly fitted or top-dose-only effect, or another doubt; inactive means no such curve, though single readings can be large; an effect the other way counts as inactive or inconclusive.

Assays:
TAB113 = assay: qHTS profiling for inhibitors of Plasmodium falciparum proliferation (AID 504749);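 further: 0% = DMSO vehicle and full inhibition = artemisinin control; nearly all actives have a fitted effect of over 60% in size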; conditions: P. falciparum in erythrocytes, SYBR Green DNA, 72 h; series mostly up to 28.7 µM
Method in brief: (§1)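 Three-day growth assay of blood-stage parasites in erythrocytes (0.3% parasitemia, 2.5% hematocrit) at 37 C, 5% CO2, quantified by SYBR Green DNA staining after overnight detergent lysis.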

TAB165 = assay: as above; conditions: P. falciparum in erythrocytes, SYBR Green DNA, 72 h; series mostly up to 28.7 µM
Method in brief: as §1

CRL-7250 = normal cell line; assay: Cytotoxic Profiling of Annotated Libraries Using Quantitative High-Throughput Screening (AID 1296008); conditions: Five cell lines viability, CellTiter-Glo ATP luminescence, 48-72 h; max response: hits give low values; further: nearly all actives have a fitted effect of over 60% in size; on max response: on the % scale 0 is the no-effect control and ±100 the full control effect
Method in brief: (§2)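 Cytotoxicity was measured as CellTiter-Glo ATP luminescence, read after 10 min at room temperature. Compound treatment of the cells lasted 48 or 72 hr at 37 degrees Celsius in a qHTS format.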

HEK293 = assay: as above; conditions: Five cell lines viability, CellTiter-Glo ATP luminescence, 48-72 h; max response: hits give low values
Method in brief: as §2

HaCat [1] = assay: as above; conditions: Five cell lines viability, CellTiter-Glo ATP luminescence, 48-72 h; max response: hits give low values
Method in brief: as §2

KB-3-1 = assay: as above; conditions: Five cell lines viability, CellTiter-Glo ATP luminescence, 48-72 h; max response: hits give low values
Method in brief: as §2

NIH3T3 [2] = assay: as above; conditions: Five cell lines viability, CellTiter-Glo ATP luminescence, 48-72 h; max response: hits give low values
Method in brief: as §2

HACAT [3] = assay: qHTS assay to identify novel small-molecules to repurpose for Merkel cell carcinoma treatment (AID 1296009); conditions: MCC and control cell lines, CellTiter-Glo viability, 72 h; at 44.8 µM (top of the series) unless noted; further: nearly all actives have a fitted effect of over 60% in size
Method in brief: (§3)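 After compound transfer in DMSO, plates were kept 72 hr at 37 degree celsius. Luminescent ATP signal from CellTiter-Glo served as viability measure, normalized against DMSO and no-cell controls.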

HEK293T = assay: as above; conditions: MCC and control cell lines, CellTiter-Glo viability, 72 h; at 44.8 µM (top of the series) unless noted
Method in brief: as §3

MCC-13 = assay: as above; conditions: MCC and control cell lines, CellTiter-Glo viability, 72 h; series mostly up to 46 µM
Method in brief: as §3

MCC-26 = assay: as above; conditions: MCC and control cell lines, CellTiter-Glo viability, 72 h; series mostly up to 46 µM
Method in brief: as §3

MKL-1 = assay: as above; conditions: MCC and control cell lines, CellTiter-Glo viability, 72 h; series mostly up to 46 µM
Method in brief: as §3

MKL-2 = assay: as above; conditions: MCC and control cell lines, CellTiter-Glo viability, 72 h; series mostly up to 46 µM
Method in brief: as §3

UISO = assay: as above; conditions: MCC and control cell lines, CellTiter-Glo viability, 72 h; series mostly up to 46 µM
Method in brief: as §3

WaGa = assay: as above; conditions: MCC and control cell lines, CellTiter-Glo viability, 72 h; series mostly up to 46 µM
Method in brief: as §3

C33A = assay: Primary qHTS to identify gynecologic anti-cancer compounds using libraries of approved drugs and bioactive compounds (AID 1345084); conditions: Gynecologic cancer cell panel viability, ATPlite luminescence, 48 h; series mostly up to 57.5 µM; further: on the % scale 0 is the no-effect control and ±100 the full control effect; nearly all actives have a fitted effect of over 55% in size
Method in brief: (§4)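 48 h compound exposure at 37 C, 5% CO2; five-point qHTS. ATPlite luminescence readout of cell ATP.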

CAOV3 = assay: as above; conditions: Gynecologic cancer cell panel viability, ATPlite luminescence, 48 h; series mostly up to 57.5 µM
Method in brief: as §4

CASKI = assay: as above; conditions: Gynecologic cancer cell panel viability, ATPlite luminescence, 48 h; series mostly up to 57.5 µM
Method in brief: as §4

W2 = assay: qHTS profiling for inhibitors of Plasmodium falciparum proliferation (AID 504749);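 further: 0% = DMSO vehicle and full inhibition = artemisinin control; nearly all actives have a fitted effect of over 60% in size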; conditions: P. falciparum in erythrocytes, SYBR Green DNA, 72 h; series mostly up to 28.7 µM
Method in brief: as §1

NIH3T3 [4] = assay: qHTS assay to identify novel small-molecules to repurpose for Merkel cell carcinoma treatment (AID 1296009); conditions: MCC and control cell lines, CellTiter-Glo viability, 72 h; at 44.8 µM (top of the series) unless noted; further: nearly all actives have a fitted effect of over 60% in size
Method in brief: as §3

CCOC(=O)OC(C)OC1=C(C(=O)Nc2ccccn2)N(C)S(=O)(=O)c2ccccc21 (stereo not drawn)
inactive: Potency (TAB113) | Potency (TAB165) | outcome (CRL-7250) | outcome (HEK293) | outcome (HaCat [1]) | max response (KB-3-1) 2.11% | max response (NIH3T3 [2]) 3.47% | outcome (HACAT [3]) | outcome (HEK293T) | Potency (MCC-13) | Potency (MCC-26) | Potency (MKL-1) | Potency (MKL-2) | Potency (UISO) | Potency (WaGa) | Potency (C33A) | Potency (CAOV3) | Potency (CASKI)

Cc1cc2c(cc1CC(=O)c1sccc1S(=O)(=O)Nc1onc(C)c1Cl)OCO2
inactive: max response (CRL-7250) -5.35% and 2.32% | outcome (HEK293) | max response (HaCat [1]) -2.94% | outcome (HaCat [1]) | max response (KB-3-1) 9.67% | max response (NIH3T3 [2]) 0.409% and 4.42% | outcome (HACAT [3]) | outcome (HEK293T) | Potency (MCC-13) | Potency (MCC-26) | Potency (MKL-1) | Potency (MKL-2) | Potency (UISO) | Potency (WaGa) | Potency (C33A) | Potency (CAOV3) | Potency (CASKI)

CC1(C)O[C@@H]2[C@@H](CO[C@@]3(COS(N)(=O)=O)OC(C)(C)O[C@@H]23)O1
inactive: max response (CRL-7250) -9.34% | outcome (HEK293) | outcome (HaCat [1]) | max response (KB-3-1) 12.1% | max response (NIH3T3 [2]) -0.846% | outcome (HACAT [3]) | outcome (HEK293T) | Potency (MCC-13) | Potency (MCC-26) | Potency (MKL-1) | Potency (MKL-2) | Potency (UISO) | Potency (WaGa) | Potency (C33A) | Potency (CAOV3) | Potency (CASKI)

COc1ccc(C2C(=O)c3ccccc3C2=O)cc1
inactive: Potency (TAB113) | Potency (TAB165) | Potency (W2) | max response (CRL-7250) -6.18% | max response (HEK293) -6.61% | outcome (HaCat [1]) | max response (KB-3-1) 1.39% | outcome (NIH3T3 [2]) | outcome (HACAT [3]) | Potency (MCC-13) | Potency (MCC-26) | Potency (MKL-1) | Potency (MKL-2) | outcome (NIH3T3 [4]) | Potency (UISO) | Potency (WaGa) | Potency (C33A) | Potency (CAOV3) | Potency (CASKI)

Cc1ncc(CSSCc2cnc(C)c(O)c2CO)c(CO)c1O
inactive: Potency (TAB113) | Potency (TAB165) | Potency (W2) | max response (CRL-7250) -3.39% | outcome (HEK293) | outcome (HaCat [1]) | max response (KB-3-1) -0.0269% | max response (NIH3T3 [2]) 4.82% | outcome (HACAT [3]) | outcome (HEK293T) | Potency (MCC-13) | Potency (MCC-26) | Potency (MKL-1) | Potency (MKL-2) | Potency (UISO) | Potency (WaGa) | Potency (C33A) | Potency (CAOV3) | Potency (CASKI)

O=C(O)CNC(=O)c1ccccc1
inactive: Potency (TAB113) | Potency (TAB165) | Potency (W2) | max response (CRL-7250) 2.85% | max response (HEK293) -10.7% | outcome (HaCat [1]) | max response (KB-3-1) -0.856% | outcome (NIH3T3 [2]) | outcome (HACAT [3]) | Potency (MCC-13) | Potency (MCC-26) | Potency (MKL-1) | Potency (MKL-2) | outcome (NIH3T3 [4]) | Potency (UISO) | Potency (WaGa) | Potency (C33A) | Potency (CAOV3) | Potency (CASKI)
